Measured values taken from PubChem BioAssay (NCI).
This is part of a sample that, as a whole, favours compounds with a hit. Of some 83,000 tested, about 20% had one in any assay.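 Cells were grown in 96-well plates and exposed to the test compound at a single concentration for 48 hours; results are reported as percent growth, with values below 10 considered active.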 A number with no mark means an inactive call. Calls of active or inactive are those of the source.

Each compound was assayed on NCI-H226 lung (assay: NCI-60 one-dose screen, 48 h (100 = growth as untreated, 0 = no growth, -100 = all killed)). Settings: 10 µM unless noted.
Procedure: Growth inhibition of the NCI-H226 human Non-Small Cell Lung tumor cell line is measured as a screen for anti-cancer activity. Cells are grown in 96 well plates and exposed to the test compound for 48 hours. Compounds are tested at a single concentration, which is 10^-5 M for most compounds. The reported endpoint is percent growth (GI% or GIPRCNT), where numbers from 0 - 100% represent growth inhibition, and numbers from -100% - 0 represent cell death. For example, a value of 40 represents 60% growth inhibition. A value of 0 means no net growth occurred over the course of the experiment. A value of -40 indicates 40% of cells at the beginning of the experiment died by the end of the experiment. A value of -100 means all cells are dead at the end of the experiment.
NCI-60 Human Tumor Cell Lines Screen was performed using the standard one-dose NCI protocol, which is described in more detail at https://dtp.cancer.gov/discovery_development/nci-60/default.htm.
Compounds with GIPRCNT values below 10 were considered active. Activity score was based on GIPRCNT using the following formula: […]
Score is 0 for GIPRCNT values of 100 or above, 50 for GIPRCNT values of 0, and 100 for GIPRCNT values of -100.

Structure (SMILES)	growth
CCOC(=O)C(c1ccccc1)N1C(=O)c2ccccc2C1=O (stereo not given)	106%
Cc1nn(-c2ccccc2)c(N2CCOCC2)c1-c1nc2ccc([N+](=O)[O-])cc2[nH]1	111%
CC1Cc2ccc(OCCN(C)C)cc2C1=O (stereo not given)	99%
CCCCN(CC)CC(CC)Nc1cc(OC)cc2cccnc12 (stereo not given)	107%
Cc1cc(C)nc(SCC(=O)Nc2cccc(N=Cc3ccccc3O)c2)n1	93.8%
C=C(C)[C@@H]1CC[C@]2(C(=O)NCCCCCCN(CCCN)CCCN)CC[C@]3(C)[C@H](CC[C@@H]4[C@@]5(C)CC[C@H](OCCCN)C(C)(C)[C@@H]5CC[C@]43C)[C@@H]12	111% [100 µM]
CCOC(=O)c1cnc2ccc(Br)cc2c1Nc1cccc(S(N)(=O)=O)c1	88.6%
CCOC(=O)c1c[nH]c2cc(OCC3CC3)c(OCC3CC3)cc2c1=O	106%
CC[C@]12C=CCN3CC[C@@]4(c5ccc(OC)cc5N(C)[C@H]4[C@@](O)(C(=O)OC)[C@@H]1OC(=O)CCC(=O)O[C@H]1CC[C@H]4[C@@H]5CCC6=CC(=O)CC[C@@H]6[C@H]5CC[C@]14C)[C@@H]32	-18.3% [100 µM] (active)
CCn1cc(-c2ccnc(NCCNS(=O)(=O)c3cccc4ccccc34)c2)c(-c2cccc(O)c2)n1	94.2%
O=C1/C(=C/c2cccc(OCc3ccccc3)c2)Oc2cc(OCCN3CCCCC3)ccc21	100%
COc1ccc(-c2ccc(NNC(=O)c3ccc(F)cc3)nn2)cc1OC	70%
Ic1ccc2[nH]cc(SSc3c[nH]c4ccc(I)cc34)c2c1	24.9%
CCOC(=O)c1nc2c3ccccc3ccn2c1C(=O)OC	97.2%
Oc1ccc(N=Nc2nccs2)c(O)c1	89.6%
O=C(CCN1CCCCC1)c1ccc2ccccc2c1	92.2%
CCCCCCNC(=O)Nc1ncnc2c1ncn2-c1ccccc1	93.8%
COc1ccc(C=C2c3ccccc3-c3ccccc32)cc1	68.6%
COc1cc(-c2nc(SCCC(C)C)nc(Nc3ccccc3)c2C#N)cc(OC)c1OC	101%
Nc1nnc(CSc2nnc3n(Cc4ccccc4)c(=O)c4c5c(sc4n23)CCCC5)s1	90.6%

Structure (SMILES)	growth
N#C/C(C(=O)c1ccccc1)=C1/C(=O)Nc2ccccc21	104%
CCN1CCN(CC(=O)Nc2nc3ccc(NCc4ccc(Cl)cc4)cc3s2)CC1	60%
O=C(Nc1ccc(CN2CCOCC2)c(C(F)(F)F)c1)c1nc2ccc3[nH]ncc3c2c2c1CCCC2	91.2%
NC(=O)c1c(NC(=O)COC(=O)Cc2ccccc2F)sc2c1CCC2	94.4%
CC(C)CSc1ncnc2nc[nH]c12	85.2%
O=C(CSc1nc2ccc([N+](=O)[O-])cc2[nH]1)Nc1cccc(Cl)c1	12.9%
COc1cc(OC)cc(C(=O)Nc2cc(-c3cccnc3)nc(NCCCN3CCOCC3)n2)c1	85.7%
Nc1nc(Nc2ccccc2)c2ncn(Cc3ccc4c(c3)OCO4)c2n1	75.1%
COc1ccc(/C=C2\N=C(Nc3ccccc3)N(NC(=O)c3ccccn3)C2=O)cc1	98.1%
O=C(CCCCCCSc1nc(-c2ccc(Cl)cc2)cc(-c2ccc(Cl)cc2)n1)NO	26.7%
O=C(Nc1cccnc1)c1ccc2ccc3ccc(C(=O)Nc4cccnc4)nc3c2n1	4.52% (active)
C=C(C)[C@@H]1CC[C@]2(C(=O)NCCNCCNC(=O)OC(C)(C)C)CC[C@]3(C)[C@H](CC[C@@H]4[C@@]5(C)CCC(=O)C(C)(C)[C@@H]5CC[C@]43C)[C@@H]12	44.2% [100 µM]
CCN(CC)c1cc(N)c(Cc2c(N)cc(N(CC)CC)cc2Cl)c(Cl)c1	45.6%
COc1cc(/C=C/C(=O)/C=C/c2ccc(-n3ccnc3C)cc2)ccc1O	89.1%
CCc1ccc(NC(=O)N[C@@H](Cc2cc(F)cc(F)c2)C(=O)N[C@@H]2C(=O)N3C[C@H](O)C[C@H]3C(=O)N3CCOC[C@H]3C(=O)N[C@@H](C)C(=O)N3C[C@H](C)C[C@H]3C(=O)O[C@H]2C)cc1	63.2%
Cn1cc(-c2noc(C(=O)c3cn(C)c4ncc(Br)cc34)n2)c2ccccc21	99.3%
c1ccc2c(c1)CN(CCCN1CCOCC1)C2	96.2%
NC(=S)Cc1ccccc1	96.8%
Cc1ccccc1-n1nnc(C(=O)Nc2nc3ccc(F)cc3s2)c1C	48.4%
CSc1nc(N)c(N=Nc2ccc(S(=O)(=O)Nc3nnc(C)s3)cc2)c(=O)[nH]1	100%
